Here are results for nine molecules from PubChem BioAssay (NCI).

The structures appear in SMILES notation. About 79,000 compounds went through this panel and 15% of them were active in at least one assay; those are over-represented in the sample as a whole. Unmarked numbers belong to inactive results. Active and inactive are the calls of the source. Cut-off read from the data, not from the text of the source: active = growth inhibition above about 70%; inactive = the rest.

Test [1] is described as follows: NCI Yeast Anticancer Drug Screen. Data for the rad50 strain (AID 155).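 Note: 0% = growth of vehicle-only cultures of the same strain.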 The following applies: S. cerevisiae rad50 strain growth inhibition, active compounds read high. Summed up:
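Yeast carrying a defined DNA repair defect were exposed to test compounds, and growth was compared with vehicle-treated controls to give percent inhibition.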

Test [2] in a line: NCI Yeast Anticancer Drug Screen. Data for the mec2-1 strain (AID 157). Conditions: S. cerevisiae mec2-1 strain, active compounds read high. Summed up: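 mec2-1 yeast strain, carrying an alteration in DNA damage repair or cell cycle control, was exposed to compounds; growth inhibition was measured relative to vehicle-treated controls.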
Test [3] can be described thus: NCI Yeast Anticancer Drug Screen. Data for the sgs1 mgt1 strain (AID 161).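 Note: 0% = growth of cultures given vehicle only.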 The following applies: S. cerevisiae sgs1 mgt1 strain, active compounds read high. Summed up: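 Compounds are added to genetically altered yeast, and growth is compared with cultures given vehicle alone to give percent inhibition.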
Test [4] in a line: NCI Yeast Anticancer Drug Screen. Data for the cln2 rad14 strain (AID 165).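 Note: 0% = growth equal to vehicle treated cultures.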 Conditions: S. cerevisiae cln2 rad14 strain, active compounds read high. The procedure, abridged:
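Yeast carrying cln2 and rad14 alterations (cell cycle control and DNA damage repair) were exposed to compounds. Growth inhibition was measured against vehicle-treated controls.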

Test [5] is described as follows: NCI Yeast Anticancer Drug Screen. Data for the bub3 strain (AID 167). Conditions: S. cerevisiae bub3 mutant strain, active compounds read high. The procedure, abridged:
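Compounds were applied to a genetically altered yeast strain carrying a cell-cycle control defect. Growth inhibition was scored against vehicle-treated controls.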

Test [6] is described as follows: NCI Yeast Anticancer Drug Screen. Data for the mlh1 rad18 strain (AID 175). Conditions: S. cerevisiae mlh1 rad18 strain growth inhibition, active compounds read high. The procedure, abridged:
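Growth inhibition of the yeast strain was measured after compound exposure and expressed relative to vehicle-treated controls. The strain carries defined defects in DNA damage repair.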

The mark [7] stands for this setting: at 5.0 µM (retest, dose inferred, filed as 0.5).
Setting [8] is: at 50.0 µM (retest, dose inferred, filed as 5.0).

As for `CCOC(=O)/C(C#N)=C\c1ccc(N(CCC(=O)O)CCC(=O)O)c(I)c1`, the growth inhibition in test [1] (setting [7]) is 1%; in test [1] (setting [8]), 77% (active); in test [1] (at 50.0 µM) it was -6.7%; in test [2] (setting [7]), -4%; in test [2] (setting [8]), 77% (active); in test [2] (at 50.0 µM), 33.5%. In addition, the growth inhibition is 3% in test [3] (setting [7]); 37% in test [3] (setting [8]); -5.3% in test [3] (at 50.0 µM); -7% in test [4] (setting [7]); 77% (active) in test [4] (setting [8]); 53.8% in test [4] (at 50.0 µM). The growth inhibition in test [5] (setting [7]) is 35%; in test [5] (setting [8]), 93% (active); in test [5] (at 50.0 µM), -13.1%; in test [6] (setting [7]), 10%; in test [6] (setting [8]), 77% (active); in test [6] (at 50.0 µM), -6.35%.
Take `CN(C)c1ccc(SC(=S)NCc2ccccc2)cc1`: the growth inhibition is 4% in test [1] (setting [7]); 92% (active) in test [1] (setting [8]); 97.5% (active) in test [1] (at 50.0 µM); -7% in test [2] (setting [7]); 92% (active) in test [2] (setting [8]); 98.2% (active) in test [2] (at 50.0 µM). For the same molecule, the growth inhibition in test [3] (setting [7]) is -2%; in test [3] (setting [8]), 82% (active); in test [3] (at 50.0 µM), 96.3% (active); in test [4] (setting [7]) it was -3%; in test [4] (setting [8]) it was 28%; in test [4] (at 50.0 µM), 95.8% (active). For the same molecule, the growth inhibition is -8% in test [5] (setting [7]); 96% (active) in test [5] (setting [8]); 97% (active) in test [5] (at 50.0 µM); 4% in test [6] (setting [7]); 90% (active) in test [6] (setting [8]); 94.4% (active) in test [6] (at 50.0 µM).
Turning to `CC1(Cc2ccccc2)CCCC(C=O)C1=O.[Cu+2]` (configuration not stated), the growth inhibition in test [1] (setting [7]) is 1%; in test [1] (setting [8]) it was 98% (active); in test [1] (at 50.0 µM), 66.5%; in test [2] (setting [7]) it was 0%; in test [2] (setting [8]) it was 97% (active); in test [2] (at 50.0 µM) it was 31.5%. Besides, the growth inhibition in test [3] (setting [7]) was -4%; in test [3] (setting [8]) it was 98% (active); in test [3] (at 50.0 µM), 94.7% (active); in test [4] (setting [7]) it was 0%; in test [4] (setting [8]) it was 92% (active); in test [4] (at 50.0 µM), -21.9%. Moreover, the growth inhibition in test [5] (setting [7]) was -3%; in test [5] (setting [8]) it was 96% (active); in test [5] (at 50.0 µM), -3.85%; in test [6] (setting [7]) it was 0%; in test [6] (setting [8]), 99% (active); in test [6] (at 50.0 µM), 44.9%.
`Cc1cccc2c(C(=O)CBr)cc(-c3ccc(Cl)cc3)nc12`: the growth inhibition was 54% in test [1] (setting [7]); 91% (active) in test [1] (setting [8]); 95.7% (active) in test [1] (at 50.0 µM); 89% (active) in test [2] (setting [7]); 93% (active) in test [2] (setting [8]); 95.3% (active) in test [2] (at 50.0 µM). The growth inhibition in test [3] (setting [7]) was 96% (active); in test [3] (setting [8]) it was 91% (active); in test [3] (at 50.0 µM) it was 95.2% (active); in test [4] (setting [7]), 36%; in test [4] (setting [8]), 85% (active); in test [4] (at 50.0 µM), 85.8% (active). For the same molecule, the growth inhibition is 74% (active) in test [5] (setting [7]); 92% (active) in test [5] (setting [8]); 95% (active) in test [5] (at 50.0 µM); 88% (active) in test [6] (setting [7]); 90% (active) in test [6] (setting [8]); 95.5% (active) in test [6] (at 50.0 µM).
Turning to `S=c1c2ccccc2[nH]c2ccccc12`, the growth inhibition in test [1] (setting [7]) is -3%; in test [1] (setting [8]), 86% (active); in test [1] (at 50.0 µM) it was 89.2% (active); in test [2] (setting [7]), -6%; in test [2] (setting [8]) it was 62%; in test [2] (at 50.0 µM) it was 63%. Also, the growth inhibition in test [3] (setting [7]) is -2%; in test [3] (setting [8]), 83% (active); in test [3] (at 50.0 µM), 60.6%; in test [4] (setting [7]) it was -7%; in test [4] (setting [8]), 46%; in test [4] (at 50.0 µM), 75.3% (active). For the same molecule, the growth inhibition in test [5] (setting [7]) is 8%; in test [5] (setting [8]), 33%; in test [5] (at 50.0 µM) it was 88.8% (active); in test [6] (setting [7]), -5%; in test [6] (setting [8]) it was 88% (active); in test [6] (at 50.0 µM) it was 85.5% (active).
For `S=C(NN1CCOCC1)SSC(=S)NN1CCOCC1`, the growth inhibition is 97% (active) in test [1] (setting [7]); 99% (active) in test [1] (setting [8]); 99.5% (active) in test [1] (at 50.0 µM); 97% (active) in test [2] (setting [7]); 99% (active) in test [2] (setting [8]); 99.6% (active) in test [2] (at 50.0 µM). Moreover, the growth inhibition in test [3] (setting [7]) was 94% (active); in test [3] (setting [8]) it was 99% (active); in test [3] (at 50.0 µM), 99.6% (active); in test [4] (setting [7]), 92% (active); in test [4] (setting [8]) it was 83% (active); in test [4] (at 50.0 µM) it was 99.3% (active). Also, the growth inhibition in test [5] (setting [7]) was 34%; in test [5] (setting [8]), 99% (active); in test [5] (at 50.0 µM), 99.8% (active); in test [6] (setting [7]), 77% (active); in test [6] (setting [8]) it was 99% (active); in test [6] (at 50.0 µM), 99.5% (active).
Take `COC(=O)C(O)(/C(=N\O)c1ccccc1)c1ccccc1` (configuration not stated): the growth inhibition is 0% in test [1] (setting [7]); 0% in test [1] (setting [8]); 4.8% in test [1] (at 50.0 µM); 0% in test [2] (setting [7]); -1% in test [2] (setting [8]); 16.7% in test [2] (at 50.0 µM). Besides, the growth inhibition in test [3] (setting [7]) is 5%; in test [3] (setting [8]) it was 0%; in test [3] (at 50.0 µM), 25.6%; in test [4] (setting [7]), -1%; in test [4] (setting [8]) it was -5%; in test [4] (at 50.0 µM) it was 71.1% (active). Further, the growth inhibition in test [5] (setting [7]) is 0%; in test [5] (setting [8]), -8%; in test [5] (at 50.0 µM), 29.1%; in test [6] (setting [7]) it was 0%; in test [6] (setting [8]), -2%; in test [6] (at 50.0 µM), 8.35%.
For the molecule `C[n+]1cccc2c1-c1ccccc1C2=O`, the growth inhibition in test [1] (setting [7]) was 6%; in test [1] (setting [8]), 22%; in test [1] (at 50.0 µM), -2.25%; in test [2] (setting [7]), -1%; in test [2] (setting [8]), 22%; in test [2] (at 50.0 µM) it was 1.6%. In addition, the growth inhibition in test [3] (setting [7]) was 3%; in test [3] (setting [8]), 8%; in test [3] (at 50.0 µM), 8.15%; in test [4] (setting [7]), -3%; in test [4] (setting [8]) it was 1%; in test [4] (at 50.0 µM) it was 39.5%. Moreover, the growth inhibition was -2% in test [5] (setting [7]); 9% in test [5] (setting [8]); 11.1% in test [5] (at 50.0 µM); 2% in test [6] (setting [7]); 28% in test [6] (setting [8]); 16.1% in test [6] (at 50.0 µM).
Turning to `O=C(O)c1cc2c3ccccc3sc2c2ccccc12`, the growth inhibition is -2% in test [1] (setting [7]); 4% in test [1] (setting [8]); 55.4% in test [1] (at 50.0 µM); -3% in test [2] (setting [7]); -4% in test [2] (setting [8]); 5.3% in test [2] (at 50.0 µM). The growth inhibition is -1% in test [3] (setting [7]); 3% in test [3] (setting [8]); 15.1% in test [3] (at 50.0 µM); -3% in test [4] (setting [7]); -3% in test [4] (setting [8]); 2.45% in test [4] (at 50.0 µM). The growth inhibition in test [5] (setting [7]) is -3%; in test [5] (setting [8]), -2%; in test [5] (at 50.0 µM) it was 19.7%; in test [6] (setting [7]), -3%; in test [6] (setting [8]) it was -2%; in test [6] (at 50.0 µM), 28%.
